Results published in ChEMBL document CHEMBL3988442, “University of Dundee, Small-Polar-MMV Screening Library” (2021).

Tests used:
[1] = target: T1, Aspartate--tRNA(Asp/Asn) ligase (Mycobacterium tuberculosis (strain ATCC 25618 / H37Rv)) (UniProt P9WFW3); assay: Assay for Asp RNA synthetase-1 from Mycobacterium tuberculosis; type: functional; set-up: scale not given: direction of the effect not stated beside the values; conditions: 30 µM; further: in the data most compounds retested in dose-response had high values
T1 sequence (whole entry): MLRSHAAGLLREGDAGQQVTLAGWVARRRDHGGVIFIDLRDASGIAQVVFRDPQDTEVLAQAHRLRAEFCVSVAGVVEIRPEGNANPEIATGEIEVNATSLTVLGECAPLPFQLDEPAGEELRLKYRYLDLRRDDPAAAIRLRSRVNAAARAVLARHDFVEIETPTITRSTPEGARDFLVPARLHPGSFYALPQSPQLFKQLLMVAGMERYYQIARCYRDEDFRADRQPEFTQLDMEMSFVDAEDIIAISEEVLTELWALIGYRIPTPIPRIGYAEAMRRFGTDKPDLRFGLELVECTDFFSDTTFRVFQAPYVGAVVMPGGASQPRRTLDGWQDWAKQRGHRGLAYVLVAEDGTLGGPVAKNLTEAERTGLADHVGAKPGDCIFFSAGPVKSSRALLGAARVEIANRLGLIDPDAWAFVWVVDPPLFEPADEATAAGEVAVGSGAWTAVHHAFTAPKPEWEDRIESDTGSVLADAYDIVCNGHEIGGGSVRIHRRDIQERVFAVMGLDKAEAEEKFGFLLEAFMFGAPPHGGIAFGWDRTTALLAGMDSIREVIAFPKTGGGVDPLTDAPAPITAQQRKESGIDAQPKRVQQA

[2] = target: Shiga toxin 2 (Escherichia coli O157:H7) (UniProt P09385+P09386); assay: E. coli 0.157:H7 Shiga Toxin SOP - stx2 screening assay; type: functional; set-up: scale not given: direction of the effect not stated beside the values; conditions: 30 µM

Compound: O=C(NCC(F)F)N1CCC(n2ccc(C(F)(F)F)n2)CC1
- Percent Effect [1]: -6.76%
- Percent Effect [2]: -7.64%

Compound: c1cnnc(N2CCCC2CNCc2nc3ccccc3o2)c1 (centres undefined)
- Percent Effect [1]: 7.18%
- Percent Effect [2]: -25.7%

Compound: CCNC(=O)CCN1CCC(c2cc(N3CCOCC3)nc(C)n2)CC1
- Percent Effect [1]: -4.4%
- Percent Effect [2]: -10.2%

Compound: CCN(CC)C(CNS(=O)(=O)c1ccc(C(=O)NC)cc1)c1ccco1 (centres undefined)
- Percent Effect [1]: -2.1%
- Percent Effect [2]: -17.4%

Compound: O=S(=O)(NCC1CCN(c2ccccn2)CC1)c1ccccc1F
- Percent Effect [1]: -0.51%
- Percent Effect [2]: -13.6%

Compound: COCCC(=O)N1CCn2c(COCC3CC3)cnc2C1C (centres undefined)
- Percent Effect [1]: 3.62%
- Percent Effect [2]: 5.04%

Compound: CS(=O)(=O)NCCCN1CCCC1c1ccccc1 (centres undefined)
- Percent Effect [1]: 2.4%
- Percent Effect [2]: 10%

Compound: NC(=O)c1cc(NC(=O)N2CCCCCC2)ccc1F
- Percent Effect [1]: 1.17%
- Percent Effect [2]: -21.4%

Compound: O=C1CC2(CCN(S(=O)(=O)C3CC3)C2)CN1c1cncnc1 (centres undefined)
- Percent Effect [1]: 4.51%
- Percent Effect [2]: -33.9%

Compound: C[C@@H]1C(=O)NC[C@H]2CN(CCc3ccccc3)C[C@H]21
- Percent Effect [1]: 4.21%
- Percent Effect [2]: -4.99%

Compound: COc1ncccc1CNC(=O)NC1CCOc2ccccc21 (centres undefined)
- Percent Effect [1]: -1.92%
- Percent Effect [2]: -19.2%

Compound: Cc1noc(C)c1-c1cccc(CC2CCN(C(=O)CCC(=O)O)C2)n1 (centres undefined)
- Percent Effect [1]: -0.313%
- Percent Effect [2]: -17.7%

Compound: Cc1csc(N2CCCN(C(=O)C3(C#N)CCCCC3)CC2)n1
- Percent Effect [1]: -4.79%
- Percent Effect [2]: 27.1%

Compound: O=C(NCCNc1ccc(C(F)(F)F)cn1)c1cncc(Br)c1
- Percent Effect [1]: 3.26%
- Percent Effect [2]: 28.2%

Compound: NC(=O)C1CCCN(C(=O)c2cnc3c(cnn3C3CCCC3)c2)C1 (centres undefined)
- Percent Effect [1]: -6.91%
- Percent Effect [2]: -20.7%

Compound: COc1ccc(S(N)(=O)=O)cc1C(=O)N(C)Cc1cc(C)on1
- Percent Effect [1]: -2.1%
- Percent Effect [2]: -47%

Compound: Cn1cc(C2CCCN2CCCc2nc(-c3cccs3)no2)cn1 (centres undefined)
- Percent Effect [1]: 0.756%
- Percent Effect [2]: 6.08%

Compound: Cc1cc(NCc2cccnc2)n2nc(C)cc2n1
- Percent Effect [1]: -2.06%
- Percent Effect [2]: 13.8%

Compound: O=C(NCc1cc[nH]n1)NCC(c1ccccc1Cl)N1CCCC1 (centres undefined)
- Percent Effect [1]: 5.68%
- Percent Effect [2]: 4.8%

Compound: Cc1cnn(CC2CN(Cc3nc(N)c4ccccc4n3)CCO2)c1 (centres undefined)
- Percent Effect [1]: 3.58%
- Percent Effect [2]: 20.2%

Compound: COCC1CN(C(=O)c2ccoc2C)Cc2nccn2C1 (centres undefined)
- Percent Effect [1]: 4.54%
- Percent Effect [2]: -11.3%

Compound: COC(=O)c1ccc(N2CCN(C(=O)c3cnn(C)c3)C(C)C2)cc1 (centres undefined)
- Percent Effect [1]: 0.343%
- Percent Effect [2]: -15.2%

Compound: CN(C)c1ccc(C(=O)N2CCN(C(=O)N3CCCCC3)CC2)nn1
- Percent Effect [1]: -3.34%
- Percent Effect [2]: -35%

Compound: CNS(=O)(=O)c1cccc(C(C)NCc2nccn2C(C)C)c1 (centres undefined)
- Percent Effect [1]: -2.07%
- Percent Effect [2]: -29.6%

Compound: O=C(c1cc(COc2ccc3c(c2)OCO3)[nH]n1)N1CCCC1
- Percent Effect [1]: 0.912%
- Percent Effect [2]: -23.7%

Compound: CNC(=O)CS(=O)(=O)C1CCN(S(=O)(=O)C2CC2)CC1
- Percent Effect [1]: 1.09%
- Percent Effect [2]: -3.71%

Compound: Cc1ccc(NC2CCN(C(=O)c3ccc(Cl)o3)CC2)nn1
- Percent Effect [1]: 1.75%
- Percent Effect [2]: 7.55%

Compound: CNC(=O)c1ccc(C2CN(C(=O)c3cncs3)CCO2)nc1 (centres undefined)
- Percent Effect [1]: 3.26%
- Percent Effect [2]: -3.71%

Compound: Cc1ccc(NC(=O)N2CCOC(C)C2)cc1Cl (centres undefined)
- Percent Effect [1]: 0.866%
- Percent Effect [2]: 1.77%

Compound: Cn1ccc(C(=O)N2CCN(c3ncccn3)CC2)cc1=O
- Percent Effect [1]: 1.62%
- Percent Effect [2]: 22.4%

Compound: CN(Cc1cccc(F)c1)C1CCN(CCc2ccccn2)CC1
- Percent Effect [1]: -3.32%
- Percent Effect [2]: -8.85%

Compound: Cc1cc(N(C)Cc2noc(C)n2)n2nc(C)c(C)c2n1
- Percent Effect [1]: -0.251%
- Percent Effect [2]: -8.78%

Compound: CC(O)CN1CCN(C(=O)c2cc3ccccc3c(=O)[nH]2)CC1 (centres undefined)
- Percent Effect [1]: 0.869%
- Percent Effect [2]: -10.8%

Compound: CC(=O)NCCNC(=O)c1cnc(-c2ccccc2)nc1
- Percent Effect [1]: 4.64%
- Percent Effect [2]: -11.3%

Compound: Cn1nccc1-c1ccc2nc(C3CCN(CCO)CC3)nn2c1
- Percent Effect [1]: -1.83%
- Percent Effect [2]: -15.6%

Compound: CCN(CCC(F)(F)F)C(=O)Nc1cccc(N2CCOCC2)c1
- Percent Effect [1]: 1.08%
- Percent Effect [2]: -51.5%

Compound: Cc1nc(C2CCCN(C(=O)CCCn3ccnc3C)C2)no1 (centres undefined)
- Percent Effect [1]: -1%
- Percent Effect [2]: 14.1%

Compound: CCNC(=O)c1nnn(Cc2ccccc2)c1OC
- Percent Effect [1]: 0.29%
- Percent Effect [2]: -14.9%

Compound: CN(CC1CCCCO1)C(=O)c1ccnc(OC2CCC2)c1 (centres undefined)
- Percent Effect [1]: -2.11%
- Percent Effect [2]: -8.22%

Compound: Cc1cnn(CC(C)NCc2nc(-c3cccnc3)no2)c1 (centres undefined)
- Percent Effect [1]: 1%
- Percent Effect [2]: -15.5%

Compound: CCOc1ccccc1C(CC(=O)Nc1ccccc1F)NC(C)=O (centres undefined)
- Percent Effect [1]: -4.12%
- Percent Effect [2]: 31.5%

Compound: CN(CC(=O)NCc1ccccn1)CC1CCCN1c1cccnn1 (centres undefined)
- Percent Effect [1]: -4.1%
- Percent Effect [2]: -17.5%

Compound: CCn1ccnc1CN1CCN(CC(=O)NC(=O)NC2CC2)CC1
- Percent Effect [1]: -2.79%
- Percent Effect [2]: 24.4%

Compound: CCN1CCN(c2ncc(-c3cc(C)no3)c(-c3ccc(C)s3)n2)CC1
- Percent Effect [1]: 2.72%
- Percent Effect [2]: 2.82%

Compound: CCOC(=O)[C@]12CCCN(Cc3nccs3)C[C@H]1CN(C(C)=O)C2
- Percent Effect [1]: 2.52%
- Percent Effect [2]: -5.93%

Compound: CC(C)[C@H](NC(=O)NC1CCS(=O)(=O)C1)C(=O)NCc1ccccc1Cl (some centres undefined)
- Percent Effect [1]: 0.145%
- Percent Effect [2]: -30%

Compound: CSc1ccc(C(CNC(=O)C2CC2)N2CCc3sccc3C2)cc1 (centres undefined)
- Percent Effect [1]: -0.15%
- Percent Effect [2]: 11.2%
